The supplement of paper PMC10037445
Where “and” joins values, the source holds several entries; their conditions need not be identical. Identical values can stand only once. The full ranking holds about 2,900 compounds; the median of “NF-kB SEAP reporter activity, fold change vs agonist alone” is about 0.99, and the highest 2% start at about 2.6. This is one part of a sample in which the highest values are shown more often than they occur.

Columns and labels:
RAW-Dual [1] = assay: NF-kB SEAP reporter activity, fold change vs agonist alone; higher = enhanced NF-kB activity
Outline: (§1)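 Reporter activity is given as fold change relative to agonist-alone wells. To measure it, 50 nL of library stock was pin-tooled onto RAW-Dual macrophages (50,000 cells/well, DMEM, 384-well plates), a PRR agonist followed 1 h later, and cells stayed at 37 °C, 5% CO2. Twenty hours on, supernatant was assayed for IRF (QuantiLuc luminescence) and NF-κB (QuantiBlue, 620 nm absorbance), and wells under 70% of agonist-control IncuCyte confluency in both mask sets were marked cytotoxic.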

RAW-Dual [2] = assay: NF-kB SEAP reporter activity, fold change vs agonist alone; cytotoxicity flag (confluency mask): cytotoxic (confluency <70% of control); higher = enhanced NF-kB activity
Outline: as §1

RAW-Dual [3] = assay: NF-kB SEAP reporter activity, fold change vs agonist alone; cytotoxicity flag (confluency mask): not cytotoxic; higher = enhanced NF-kB activity
Outline: as §1

[4] = library stock concentration (final ~1000-fold dilution): 10 mM, cytotoxicity flag (confluency mask): not cytotoxic, agonist: Imiquimod (TLR7) […]
[5] = library stock concentration (final ~1000-fold dilution): 10 mM, cytotoxicity flag (confluency mask): not cytotoxic, agonist: MPLA (TLR4) […]
[6] = agonist: ODN 1826 (TLR9) 0.5 ug/mL
[7] = agonist: Pam2CSK4 (TLR2/6) 0.1 ug/mL
[8] = agonist: Pam3CSK4 (TLR2/1) 0.1 ug/mL
[9] = library stock concentration (final ~1000-fold dilution): 10 mM, cytotoxicity flag (confluency mask): cytotoxic (confluency <70% of control), agonist: Imiquimod (TLR7) […]
[10] = library stock concentration (final ~1000-fold dilution): 10 mM, cytotoxicity flag (confluency mask): cytotoxic (confluency <70% of control), agonist: MPLA (TLR4) […]

SMILES: O=C(Nc1ccncc1)c1cc([N+](=O)[O-])ccc1Cl
- NF-kB SEAP reporter activity (RAW-Dual [1]; [4]): 0.837
- NF-kB SEAP reporter activity (RAW-Dual [1]; [5]): 0.684

SMILES: O=C(Nc1cc(C(F)(F)F)cc(C(F)(F)F)c1)c1cc(Cl)ccc1O (library stock concentration (final ~1000-fold dilution): 10 mM)
- NF-kB SEAP reporter activity (RAW-Dual [2]; agonist: LPS (TLR4) 0.1 ug/mL): 4.53 and 3.94
- NF-kB SEAP reporter activity (RAW-Dual [2]; [6]): 1.84 and 1.74
- NF-kB SEAP reporter activity (RAW-Dual [2]; [7]): 1.25 and 1.03
- NF-kB SEAP reporter activity (RAW-Dual [2]; [8]): 1.99 and 1.13

SMILES: O=C(Nc1cc(C(F)(F)F)ccc1N1CCCCC1)c1ccncc1 (library stock concentration (final ~1000-fold dilution): 10 mM)
- NF-kB SEAP reporter activity (RAW-Dual [3]; agonist: LPS (TLR4) 0.1 ug/mL): 0.802
- NF-kB SEAP reporter activity (RAW-Dual [3]; [6]): 0.875
- NF-kB SEAP reporter activity (RAW-Dual [3]; [7]): 0.764
- NF-kB SEAP reporter activity (RAW-Dual [3]; [8]): 0.771

SMILES: O=C(Nc1cc(C(F)(F)F)ccc1C(F)(F)F)c1cc(Br)ccc1O
- NF-kB SEAP reporter activity (RAW-Dual [1]; [9]): 0.255
- NF-kB SEAP reporter activity (RAW-Dual [1]; [10]): 2.3

SMILES: Cl.Nc1ccc(Cl)cc1C(=O)C(F)(F)F
- NF-kB SEAP reporter activity (RAW-Dual [1]; [5]): 1.24

SMILES: Cc1oncc1C(=O)Nc1ccc(C(F)(F)F)cc1 (library stock concentration (final ~1000-fold dilution): 10 mM)
- NF-kB SEAP reporter activity (RAW-Dual [3]; agonist: LPS (TLR4) 0.1 ug/mL): 0.926
- NF-kB SEAP reporter activity (RAW-Dual [3]; [6]): 1.24
- NF-kB SEAP reporter activity (RAW-Dual [3]; [7]): 0.908
- NF-kB SEAP reporter activity (RAW-Dual [3]; [8]): 1.07

SMILES: Cc1oncc1C(=O)Nc1ccc(C(F)(F)F)cc1
- NF-kB SEAP reporter activity (RAW-Dual [1]; [4]): 1.24
- NF-kB SEAP reporter activity (RAW-Dual [1]; [5]): 1.15

SMILES: Cl.Nc1ccc(Cl)cc1C(=O)C(F)(F)F (library stock concentration (final ~1000-fold dilution): 10 mM)
- NF-kB SEAP reporter activity (RAW-Dual [3]; agonist: LPS (TLR4) 0.1 ug/mL): 1.2
- NF-kB SEAP reporter activity (RAW-Dual [3]; [6]): 1.04
- NF-kB SEAP reporter activity (RAW-Dual [3]; [7]): 1.01
- NF-kB SEAP reporter activity (RAW-Dual [3]; [8]): 0.971

SMILES: O=C(Nc1cc(C(F)(F)F)ccc1N1CCCCC1)c1ccncc1
- NF-kB SEAP reporter activity (RAW-Dual [1]; [4]): 0.957
- NF-kB SEAP reporter activity (RAW-Dual [1]; [5]): 1.01

SMILES: O=C(Nc1cc(C(F)(F)F)ccc1C(F)(F)F)c1cc(Br)ccc1O (library stock concentration (final ~1000-fold dilution): 10 mM)
- NF-kB SEAP reporter activity (RAW-Dual [2]; agonist: LPS (TLR4) 0.1 ug/mL): 2.68
- NF-kB SEAP reporter activity (RAW-Dual [2]; [6]): 1.82
- NF-kB SEAP reporter activity (RAW-Dual [2]; [7]): 0.573
- NF-kB SEAP reporter activity (RAW-Dual [2]; [8]): 0.839

SMILES: CC(ONC(=O)c1cc(C(F)(F)F)cc(C(F)(F)F)c1)C(=O)Nc1ccc(Cl)cc1 (stereo not drawn)
- NF-kB SEAP reporter activity (RAW-Dual [1]; [4]): 0.98
- NF-kB SEAP reporter activity (RAW-Dual [1]; [5]): 1.4

SMILES: O=C(Nc1ccc([N+](=O)[O-])cc1Cl)c1cc(Cl)ccc1O
- NF-kB SEAP reporter activity (RAW-Dual [1]; [4]): 1
- NF-kB SEAP reporter activity (RAW-Dual [1]; [5]): 1.05

SMILES: Cl.NCCOc1ccc(Cl)cc1C(=O)Nc1ccc([N+](=O)[O-])cc1Cl
- NF-kB SEAP reporter activity (RAW-Dual [1]; [4]): 1.31
- NF-kB SEAP reporter activity (RAW-Dual [1]; [5]): 0.949

SMILES: O=C(Nc1ccncc1)c1cc([N+](=O)[O-])ccc1Cl (library stock concentration (final ~1000-fold dilution): 10 mM)
- NF-kB SEAP reporter activity (RAW-Dual [3]; agonist: LPS (TLR4) 0.1 ug/mL): 0.801
- NF-kB SEAP reporter activity (RAW-Dual [3]; [6]): 0.584
- NF-kB SEAP reporter activity (RAW-Dual [3]; [7]): 0.853
- NF-kB SEAP reporter activity (RAW-Dual [3]; [8]): 0.69

SMILES: Cl.NCCOc1ccc(Cl)cc1C(=O)Nc1ccc([N+](=O)[O-])cc1Cl (library stock concentration (final ~1000-fold dilution): 10 mM)
- NF-kB SEAP reporter activity (RAW-Dual [3]; agonist: LPS (TLR4) 0.1 ug/mL): 1.29
- NF-kB SEAP reporter activity (RAW-Dual [3]; [6]): 0.59
- NF-kB SEAP reporter activity (RAW-Dual [3]; [7]): 0.918
- NF-kB SEAP reporter activity (RAW-Dual [3]; [8]): 0.91

SMILES: Cc1c(-c2ccc(C(N)=O)c3[nH]c4cc(C(C)(C)O)ccc4c23)cccc1-n1cnc2ccccc2c1=O
- NF-kB SEAP reporter activity (RAW-Dual [1]; [4]): 1.76
- NF-kB SEAP reporter activity (RAW-Dual [1]; [5]): 1.37

SMILES: Cc1c(-c2ccc(C(N)=O)c3[nH]c4cc(C(C)(C)O)ccc4c23)cccc1-n1cnc2ccccc2c1=O (library stock concentration (final ~1000-fold dilution): 10 mM)
- NF-kB SEAP reporter activity (RAW-Dual [3]; agonist: LPS (TLR4) 0.1 ug/mL): 1.25
- NF-kB SEAP reporter activity (RAW-Dual [3]; [6]): 1.1
- NF-kB SEAP reporter activity (RAW-Dual [3]; [7]): 0.537
- NF-kB SEAP reporter activity (RAW-Dual [3]; [8]): 0.833

SMILES: CC(O)C1C(=O)N2C(C(=O)O)=C(SCCNC=N)CC12.O (stereo not drawn) (library stock concentration (final ~1000-fold dilution): 10 mM water)
- NF-kB SEAP reporter activity (RAW-Dual [3]; agonist: LPS (TLR4) 0.1 ug/mL): 1.41
- NF-kB SEAP reporter activity (RAW-Dual [3]; [6]): 1.16
- NF-kB SEAP reporter activity (RAW-Dual [3]; [7]): 1.23
- NF-kB SEAP reporter activity (RAW-Dual [3]; [8]): 1.07

SMILES: CC(O)C1C(=O)N2C(C(=O)O)=C(SCCNC=N)CC12.O (stereo not drawn)
- NF-kB SEAP reporter activity (RAW-Dual [1]; library stock concentration (final ~1000-fold dilution): 10 mM water, cytotoxicity flag (confluency mask): not cytotoxic, agonist: Imiquimod (TLR7) […]): 0.896
- NF-kB SEAP reporter activity (RAW-Dual [1]; library stock concentration (final ~1000-fold dilution): 10 mM water, cytotoxicity flag (confluency mask): not cytotoxic, agonist: MPLA (TLR4) […]): 1.02

SMILES: CCCn1c(NC(=O)c2cccc(C(N)=O)c2)nc2ccccc21
- NF-kB SEAP reporter activity (RAW-Dual [1]; [4]): 0.36
- NF-kB SEAP reporter activity (RAW-Dual [1]; [5]): 0.54

SMILES: CCCn1c(NC(=O)c2cccc(C(N)=O)c2)nc2ccccc21 (library stock concentration (final ~1000-fold dilution): 10 mM)
- NF-kB SEAP reporter activity (RAW-Dual [3]; agonist: LPS (TLR4) 0.1 ug/mL): 0.482
- NF-kB SEAP reporter activity (RAW-Dual [3]; [6]): 0.333
- NF-kB SEAP reporter activity (RAW-Dual [3]; [7]): 0.143
- NF-kB SEAP reporter activity (RAW-Dual [3]; [8]): 0.205

SMILES: COc1ccc(N2C(=O)/C(=C/c3ccc([N+](=O)[O-])s3)SC2=S)cc1
- NF-kB SEAP reporter activity (RAW-Dual [1]; [9]): 1.65
- NF-kB SEAP reporter activity (RAW-Dual [1]; [10]): 1.63

SMILES: COc1ccc(N2C(=O)/C(=C/c3ccc([N+](=O)[O-])s3)SC2=S)cc1 (library stock concentration (final ~1000-fold dilution): 10 mM)
- NF-kB SEAP reporter activity (RAW-Dual [2]; agonist: LPS (TLR4) 0.1 ug/mL): 0.439
- NF-kB SEAP reporter activity (RAW-Dual [2]; [6]): 2.23
- NF-kB SEAP reporter activity (RAW-Dual [2]; [7]): 0.267
- NF-kB SEAP reporter activity (RAW-Dual [2]; [8]): 0.382

SMILES: CC(NC(=O)/C(C#N)=C/c1cccc(Br)n1)c1ccccc1 (stereo not drawn)
- NF-kB SEAP reporter activity (RAW-Dual [1]; [9]): 0.268
- NF-kB SEAP reporter activity (RAW-Dual [1]; [10]): 0.204

SMILES: CC(NC(=O)/C(C#N)=C/c1cccc(Br)n1)c1ccccc1 (stereo not drawn) (library stock concentration (final ~1000-fold dilution): 10 mM)
- NF-kB SEAP reporter activity (RAW-Dual [2]; agonist: LPS (TLR4) 0.1 ug/mL): 0.233
- NF-kB SEAP reporter activity (RAW-Dual [2]; [6]): 0.186
- NF-kB SEAP reporter activity (RAW-Dual [2]; [7]): 0.0992
- NF-kB SEAP reporter activity (RAW-Dual [2]; [8]): 0.136

SMILES: CCC1OC(=O)C(C)(F)C(=O)C(C)C(OC2OC(C)CC(N(C)C)C2O)C(C)(OC)CC(C)C(=O)C(C)C2N(CCCCn3cc(-c4cccc(N)c4)nn3)C(=O)OC12C (stereo not drawn)
- NF-kB SEAP reporter activity (RAW-Dual [1]; [5]): 1.53

SMILES: CCC1OC(=O)C(C)(F)C(=O)C(C)C(OC2OC(C)CC(N(C)C)C2O)C(C)(OC)CC(C)C(=O)C(C)C2N(CCCCn3cc(-c4cccc(N)c4)nn3)C(=O)OC12C (stereo not drawn) (library stock concentration (final ~1000-fold dilution): 10 mM)
- NF-kB SEAP reporter activity (RAW-Dual [3]; agonist: LPS (TLR4) 0.1 ug/mL): 1.47
- NF-kB SEAP reporter activity (RAW-Dual [3]; [6]): 0.196
- NF-kB SEAP reporter activity (RAW-Dual [3]; [7]): 0.966
- NF-kB SEAP reporter activity (RAW-Dual [3]; [8]): 0.98
